Reference: ChEMBL document CHEMBL1157539, “Thousands of chemical starting points for antimalarial lead identification” (Nature, 2010)

These compounds were tested on Plasmodium falciparum (assay: GSK_TCMDC: Inhibition of Plasmodium falciparum Dd2 in whole red blood cells, using parasite LDH activity as an index of growth. Test compounds present at 2uM).
Type: functional
With `CCNc1cc(C(=O)N[C@@H](Cc2ccccc2)[C@H](O)CNC2CCC(F)(F)CC2)c(F)c(N2CCCCS2(=O)=O)c1.O=CO` the Inhibition was 97%. Work on `CCCCN(Cc1cccc(C(F)(F)F)c1Cl)c1ccc(C(O)(C(F)(F)F)C(F)(F)F)cc1.O=C(O)C(F)(F)F` yielded an Inhibition of 55%. Work on `N#Cc1cc(C(=O)c2cc(Br)ccc2O)cn(-c2cc(Cl)cc(Cl)c2)c1=O` yielded an Inhibition of 35%. With `O=C(Nc1ccccc1Oc1ccccc1)NC1CCN(c2ccnc3cc(Cl)ccc23)C1.O=C(O)C(F)(F)F` (stereo not given) the Inhibition was 74%. With `Cc1ccc(NC(=O)c2ccc(CN3CCCN(CCC(C)C)CC3)cc2)cc1F.O=C(O)C(F)(F)F` the Inhibition was 31%. With `Nc1ncc(-c2cn[nH]c2)cc1-c1nc2ccc(F)cc2[nH]1` the Inhibition was 53%. `CCc1sc(-c2cc(Cl)ccc2OC)nc1C(=O)NCCN1CCCCC1.O=C(O)C(F)(F)F` showed an Inhibition of 28%. With `CCCN/C=N/c1cc(-c2csc(NC(=N)N)n2)cc([N+](=O)[O-])c1` the Inhibition was 1%. Compound `Nc1ncc(-c2ccc(F)cc2)cc1-c1nc2ccc(Cl)cc2[nH]1` has an Inhibition of 44%. In the case of `NCCCNc1ccnc2cc(Cl)ccc12`, the Inhibition is reported as 25%. `Cc1cc(-c2ccc(CN3Cc4ccccc4C3)cc2)ccc1S(=O)(=O)NCCN1CCCC1.O=C(O)C(F)(F)F` gave an Inhibition of 10%. Compound `O=C(Nc1ccccc1-c1nc2ccccc2s1)C(Cl)(Cl)Cl` has an Inhibition of 99%. Work on `CCn1c(-c2nonc2N)nc2c(Cl)ncc(O[C@H](CCN)c3ccccc3F)c21.Cl` yielded an Inhibition of 88%. For `COc1cc(Nc2ccnc3cc(-c4ccncc4)ccc23)cc(OC)c1OC.Cl`, the Inhibition was 39%. `O=C(N/C=N/c1cc([N+](=O)[O-])c(-c2cccnc2)n1-c1ccc(O)cc1)c1ccccc1` gave an Inhibition of 62%. `O=C(Nc1ccc(Cl)c(Cl)c1)Nc1cc(C(F)(F)F)ccc1Cl` showed an Inhibition of 85%. `CC(=O)NCCNc1nccc(N2CCc3ncnc(Nc4ccc(OCc5ccccn5)c(Cl)c4)c3C2)n1` gave an Inhibition of 99%. Work on `O=C(NC1CCCCC1)N(Cc1ccc(-c2cccc(CNCc3ccc4c(c3)OCO4)c2)cc1)C1CCN(Cc2ccccc2)CC1.O=C(O)C(F)(F)F` yielded an Inhibition of 72%. Work on `CN(Cc1c(Cl)cnn1C)S(=O)(=O)c1ccc2ccccc2c1` yielded an Inhibition of 36%. `Cc1cc(Nc2ccccc2)nc(Nc2ccccc2)n1` gave an Inhibition of 74%. `COc1ccc2nccc([C@@H](O)CNCCCN(C)CCOc3cc(F)cc(F)c3)c2c1.O=C(O)C(=O)O` was tested, and the Inhibition was 58%. `CC(=O)N(C)c1cccc(C(=O)Nc2cccc(-c3cccc(-c4nc5cccc(C)c5[nH]4)c3)c2)c1` showed an Inhibition of 41%. Compound `COc1ccc(C(=O)Nc2ccc(-c3ccc([N+](=O)[O-])cc3)cc2)cc1CCCN(C)C.Cl` has an Inhibition of 9%. `COc1ccc2nccc([C@@H](O)CN3CCC(CO)(NCc4cc5ccccc5o4)CC3)c2c1.O=C(O)C(=O)O` showed an Inhibition of 7%. Work on `COC(=O)c1cccc(CNCc2ccc(-c3cccc(-c4nc5ccccc5[nH]4)c3)cc2)c1.O=C(O)C(F)(F)F` yielded an Inhibition of 46%. Compound `O=c1cc(NCCCNCc2cccc(OC(F)(F)C(F)F)c2)[nH]c2ccccc12` has an Inhibition of 7%. In the case of `CCC[C@@H]([C@@H](CC1CCCCC1)C(=O)N[C@H](C(=O)Nc1nccs1)[C@@H](C)OCc1ccccc1)N(O)C=O`, the Inhibition is reported as 99%. Work on `Cl.O=c1cc(NCCCNCc2cc3ccccc3s2)[nH]c2ccccc12` yielded an Inhibition of 0%. `Cc1occc1C(=O)Nc1nc(-c2ccccn2)nc2ccsc12` gave an Inhibition of 98%. `Cc1[nH]c(C)c(-c2ccc(-c3ccccc3C(F)(F)F)nc2)c(=O)c1Br` was tested, and the Inhibition was 96%. Compound `CS(=O)(=O)CCNCc1nc(-c2ccc3c(Nc4ccc(Oc5ccccn5)cc4)ccnc3c2)cs1` has an Inhibition of 89%. `Fc1ccc(C(OCC2CCCN(Cc3cccc4cccnc34)C2)c2ccc(F)cc2)cc1` (stereo not given) showed an Inhibition of 97%. `O=C(Nc1ccc(Cl)cc1)c1ccc(CN2CCCN(Cc3ccc(F)cc3)CC2)cc1.O=C(O)C(F)(F)F` gave an Inhibition of 8%. For `O=C(/C=C/c1ccc(Cl)c(Cl)c1)NCCCCCCN1CCCN(C(=O)Nc2ccc(F)c(F)c2)CC1`, the Inhibition was 2%. `COc1cc(C(=O)NC2CCN(Cc3ccccc3)CC2)ccc1-c1nc2cc(Cl)c(C)cc2[nH]1` gave an Inhibition of 97%. `O=c1cc(NCCCNC2CCCc3c2ccc2ccccc32)[nH]c2ccccc12` (stereo not given) gave an Inhibition of 30%. Work on `Br.COc1ccccc1CCCON1C(=N)N=C(N)NC1(C)C` yielded an Inhibition of 92%. `COc1cccc(CNC(=O)NC2CCN(c3ccnc(Nc4cc(OC)c(OC)c(OC)c4)n3)C2)c1` (stereo not given) showed an Inhibition of 84%. Compound `CCOC(=O)c1sc(C(C)Nc2ccccc2)nc1-c1ccccc1` (stereo not given) has an Inhibition of 91%. `Cl.Oc1ccc2c(CNCCc3ccccc3)c(O)ccc2c1CNCCc1ccccc1` gave an Inhibition of 100%.

Each compound was assayed on HepG2 (assay: GSK_TCMDC: Percent inhibition of human HepG2 cell line. Test compounds present at 10uM.).
Type: functional
For `CCNc1cc(C(=O)N[C@@H](Cc2ccccc2)[C@H](O)CNC2CCC(F)(F)CC2)c(F)c(N2CCCCS2(=O)=O)c1.O=CO`, the Inhibition was 0%. In the case of `CCCCN(Cc1cccc(C(F)(F)F)c1Cl)c1ccc(C(O)(C(F)(F)F)C(F)(F)F)cc1.O=C(O)C(F)(F)F`, the Inhibition is reported as 10%. Compound `N#Cc1cc(C(=O)c2cc(Br)ccc2O)cn(-c2cc(Cl)cc(Cl)c2)c1=O` has an Inhibition of 42%. `O=C(Nc1ccccc1Oc1ccccc1)NC1CCN(c2ccnc3cc(Cl)ccc23)C1.O=C(O)C(F)(F)F` (stereo not given) gave an Inhibition of 0%. `Cc1ccc(NC(=O)c2ccc(CN3CCCN(CCC(C)C)CC3)cc2)cc1F.O=C(O)C(F)(F)F` showed an Inhibition of 40%. `Nc1ncc(-c2cn[nH]c2)cc1-c1nc2ccc(F)cc2[nH]1` showed an Inhibition of 38%. Compound `CCc1sc(-c2cc(Cl)ccc2OC)nc1C(=O)NCCN1CCCCC1.O=C(O)C(F)(F)F` has an Inhibition of 3%. In the case of `CCCN/C=N/c1cc(-c2csc(NC(=N)N)n2)cc([N+](=O)[O-])c1`, the Inhibition is reported as 12%. In the case of `Nc1ncc(-c2ccc(F)cc2)cc1-c1nc2ccc(Cl)cc2[nH]1`, the Inhibition is reported as 45%. In the case of `NCCCNc1ccnc2cc(Cl)ccc12`, the Inhibition is reported as 14%. `Cc1cc(-c2ccc(CN3Cc4ccccc4C3)cc2)ccc1S(=O)(=O)NCCN1CCCC1.O=C(O)C(F)(F)F` gave an Inhibition of 49%. For `O=C(Nc1ccccc1-c1nc2ccccc2s1)C(Cl)(Cl)Cl`, the Inhibition was 12%. `CCn1c(-c2nonc2N)nc2c(Cl)ncc(O[C@H](CCN)c3ccccc3F)c21.Cl` gave an Inhibition of 15%. Work on `COc1cc(Nc2ccnc3cc(-c4ccncc4)ccc23)cc(OC)c1OC.Cl` yielded an Inhibition of 9%. For `O=C(N/C=N/c1cc([N+](=O)[O-])c(-c2cccnc2)n1-c1ccc(O)cc1)c1ccccc1`, the Inhibition was 17%. Compound `O=C(Nc1ccc(Cl)c(Cl)c1)Nc1cc(C(F)(F)F)ccc1Cl` has an Inhibition of 0%. Work on `CC(=O)NCCNc1nccc(N2CCc3ncnc(Nc4ccc(OCc5ccccn5)c(Cl)c4)c3C2)n1` yielded an Inhibition of 0%. `O=C(NC1CCCCC1)N(Cc1ccc(-c2cccc(CNCc3ccc4c(c3)OCO4)c2)cc1)C1CCN(Cc2ccccc2)CC1.O=C(O)C(F)(F)F` was tested, and the Inhibition was 23%. Work on `CN(Cc1c(Cl)cnn1C)S(=O)(=O)c1ccc2ccccc2c1` yielded an Inhibition of 7%. `Cc1cc(Nc2ccccc2)nc(Nc2ccccc2)n1` showed an Inhibition of 0%. `COc1ccc2nccc([C@@H](O)CNCCCN(C)CCOc3cc(F)cc(F)c3)c2c1.O=C(O)C(=O)O` was tested, and the Inhibition was 11%. `CC(=O)N(C)c1cccc(C(=O)Nc2cccc(-c3cccc(-c4nc5cccc(C)c5[nH]4)c3)c2)c1` gave an Inhibition of 15%. `COc1ccc(C(=O)Nc2ccc(-c3ccc([N+](=O)[O-])cc3)cc2)cc1CCCN(C)C.Cl` gave an Inhibition of 20%. `COc1ccc2nccc([C@@H](O)CN3CCC(CO)(NCc4cc5ccccc5o4)CC3)c2c1.O=C(O)C(=O)O` showed an Inhibition of 12%. For `COC(=O)c1cccc(CNCc2ccc(-c3cccc(-c4nc5ccccc5[nH]4)c3)cc2)c1.O=C(O)C(F)(F)F`, the Inhibition was 5%. `O=c1cc(NCCCNCc2cccc(OC(F)(F)C(F)F)c2)[nH]c2ccccc12` gave an Inhibition of 6%. With `CCC[C@@H]([C@@H](CC1CCCCC1)C(=O)N[C@H](C(=O)Nc1nccs1)[C@@H](C)OCc1ccccc1)N(O)C=O` the Inhibition was 51%. For `Cl.O=c1cc(NCCCNCc2cc3ccccc3s2)[nH]c2ccccc12`, the Inhibition was 3%. Work on `Cc1occc1C(=O)Nc1nc(-c2ccccn2)nc2ccsc12` yielded an Inhibition of 68%. In the case of `Cc1[nH]c(C)c(-c2ccc(-c3ccccc3C(F)(F)F)nc2)c(=O)c1Br`, the Inhibition is reported as 0%. For `CS(=O)(=O)CCNCc1nc(-c2ccc3c(Nc4ccc(Oc5ccccn5)cc4)ccnc3c2)cs1`, the Inhibition was 9%. Work on `Fc1ccc(C(OCC2CCCN(Cc3cccc4cccnc34)C2)c2ccc(F)cc2)cc1` (stereo not given) yielded an Inhibition of 21%. `O=C(Nc1ccc(Cl)cc1)c1ccc(CN2CCCN(Cc3ccc(F)cc3)CC2)cc1.O=C(O)C(F)(F)F` showed an Inhibition of 48%. `O=C(/C=C/c1ccc(Cl)c(Cl)c1)NCCCCCCN1CCCN(C(=O)Nc2ccc(F)c(F)c2)CC1` gave an Inhibition of 72%. `COc1cc(C(=O)NC2CCN(Cc3ccccc3)CC2)ccc1-c1nc2cc(Cl)c(C)cc2[nH]1` gave an Inhibition of 0%. `O=c1cc(NCCCNC2CCCc3c2ccc2ccccc32)[nH]c2ccccc12` (stereo not given) gave an Inhibition of 0%. `Br.COc1ccccc1CCCON1C(=N)N=C(N)NC1(C)C` gave an Inhibition of 68%. `COc1cccc(CNC(=O)NC2CCN(c3ccnc(Nc4cc(OC)c(OC)c(OC)c4)n3)C2)c1` (stereo not given) was tested, and the Inhibition was 15%. In the case of `CCOC(=O)c1sc(C(C)Nc2ccccc2)nc1-c1ccccc1` (stereo not given), the Inhibition is reported as 0%. Compound `Cl.Oc1ccc2c(CNCCc3ccccc3)c(O)ccc2c1CNCCc1ccccc1` has an Inhibition of 24%.
